High-throughput results (PubChem)
APEX1 inh – blocks human APE1 abasic DNA cleavage. P27695. recombinant APE1, TAMRA/BHQ-2 abasic DNA cleavage fluorescence. Potency, µM (titrated, usually from 65.8 µM), without a hit: top-dose activity change, negative = inhibition, actives largely listed as inhibitors. 0.35% of 350,000 active. AID 2517;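 also: plate controls were vehicle for no effect and reference inhibitor for full effect; nearly all actives have a fitted effect of over 55% in size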
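Incision of a quenched TAMRA/BHQ-2 THF abasic-site duplex (50 nM) by 0.75 nM APE1, after 15 min compound preincubation, measured as fluorescence increase over three 60 s reads. Values normalized to buffer, DMSO and NSC13755 control wells.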
RECQ1 inh-1 – RECQ1 (human) helicase inhibition. AID 2549. RECQ1 DNA unwinding, red fluorescence kinetic read. P46063. 0.54% of 240,000 active. Potency, µM (highest dose often 57.3 µM), without a hit: at the highest dose activity, negative = inhibition, hits mostly inhibitors;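 also: plate controls were vehicle for no effect and no enzyme for full effect; nearly all actives have a fitted effect of over 30% in size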
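50 nM RECQ1T1 preincubated 15 min with compound in Tris pH 8.0 buffer with MgCl2, DTT, Tween-20 and 2.5 ug/ml poly(dI-dC); started with 200 nM TAMRA/BHQ-2 forked duplex and 2 mM ATP. Unwinding read as fluorescence (525/598 nm), two reads 2 h apart.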
BLM inh – inhibitors of human Bloom syndrome helicase BLM | 0.2% of 350,000 active | P54132 | AID 2528 | Potency, µM (doses to about 56.1 µM), inactives show at the highest dose activity change, negative = inhibition, actives largely listed as inhibitors | recombinant BLM DNA unwinding, fluorescence dequenching;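 also: plate controls were vehicle for no effect and no enzyme for full effect; nearly all actives have a fitted effect of over 35% in size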
PKM2 act – activators of human pyruvate kinase M2. P14618. purified PKM2, Kinase-Glo ATP luminescence, activation; response scale: 0% is enzyme alone, no compound. Potency, µM (doses to about 57.5 µM), without a hit: at the top dose activation, most hits filed as activators. 0.34% of 260,000 active. AID 1631; also: nearly all actives have a fitted effect of over 55% in size
Target sequence (P14618 whole entry, looked up): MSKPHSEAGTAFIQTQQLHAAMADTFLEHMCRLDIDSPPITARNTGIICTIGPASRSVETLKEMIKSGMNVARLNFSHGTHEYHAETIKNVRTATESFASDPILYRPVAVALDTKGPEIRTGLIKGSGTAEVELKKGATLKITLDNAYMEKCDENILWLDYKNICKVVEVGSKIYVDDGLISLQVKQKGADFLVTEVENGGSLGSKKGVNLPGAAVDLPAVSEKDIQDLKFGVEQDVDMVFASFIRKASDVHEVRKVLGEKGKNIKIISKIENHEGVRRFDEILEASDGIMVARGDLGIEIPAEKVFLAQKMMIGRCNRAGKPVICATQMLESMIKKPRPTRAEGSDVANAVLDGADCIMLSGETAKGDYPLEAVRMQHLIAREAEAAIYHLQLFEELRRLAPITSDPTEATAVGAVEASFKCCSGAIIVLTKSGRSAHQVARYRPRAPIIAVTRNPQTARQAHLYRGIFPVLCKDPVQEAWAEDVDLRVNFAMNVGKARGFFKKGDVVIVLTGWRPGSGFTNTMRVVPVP
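Kinase-Glo luminescence reports ATP generated from ADP (0.1 mM) and PEP (0.5 mM) by purified hPK-M2 after 1 h at room temperature, pH 7.2 imidazole buffer; intermediate enzyme activity allows detecting inhibitors and activators.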
KDM4E inh – inhibitors of human JMJD2E histone demethylase; 1.6% of 230,000 active; Potency, µM (series often up to 57.1 µM), without a hit: at the top dose activity change, negative = inhibition, actives largely listed as inhibitors; JMJD2E catalytic domain, FDH-coupled NADH fluorescence (FDH is formaldehyde dehydrogenase);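 also: 0% = wells with enzyme and -100% = buffer wells without enzyme; nearly all actives have a fitted effect of over 50% in size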
RECQ1 conf – confirmation of human RECQ1 helicase inhibitors | shares compounds with RECQ1 inh-1 | RECQ1 helicase DNA unwinding, fluorescence | Potency, µM (highest dose often 229 µM), inactives show at the highest dose activity change, negative = inhibition, most hits filed as inhibitors | 28% of 610 active; also: nearly all actives have a fitted effect of over 45% in size
RECQ1 ADP FP – ADP displacement flagged in RECQ1 inhibitor counter-screen | 27% of 530 active | Potency, µM (highest dose often 228 µM), for inactives: at the highest dose activity change, negative = inhibition, actives largely listed as inhibitors | shares compounds with RECQ1 inh-1 | ADP fluorescence polarization displacement counterscreen; also: nearly all actives have a fitted effect of over 45% in size
RECQ1 inh-2 – confirmation of human RECQ1 helicase inhibitors; 15% of 1,100 active; recombinant RECQ1 DNA unwinding, red fluorescence; Potency, µM (doses to about 119 µM), inactives show at the highest dose activity, negative = inhibition, hits mostly inhibitors; shares compounds with RECQ1 inh-1; also: nearly all actives have a fitted effect of over 50% in size
Starred values were filed as active, the others as inactive; [ ] = another dose, or the depositor's remark. Only a selection was taken, and hits are over-represented in it overall. Unless noted, calls follow the shape of the dose curve; as a rule, active = well fitted curve in the direction sought with a large enough effect; inconclusive = small, poorly fitted or top-dose-only effect, or another doubt; inactive = no such curve, though single readings can be large; an effect the other way counts as inactive or inconclusive. Unless noted, % is scaled to controls: 0 for no effect and ±100 for the full control effect; potency is read from the fitted curve at half-maximal effect.

Results for O=c1c(-c2ccc(F)cc2)nc2cnc(N3CCNCC3)nc2n1Cc1ccc(F)cc1 ?
APEX1 inh: -6%; RECQ1 inh-1: -23%; BLM inh: -4%

How did CNc1ccccc(C(=O)/C=C/c2ccccc2OC)c1=O do in these assays?
APEX1 inh: -4%; RECQ1 inh-1: 25µM*; BLM inh: -15%; PKM2 act: 26%; KDM4E inh: inconclusive; RECQ1 inh-2: inconclusive

Results for O=C(O)c1ccc(COc2ccccc2/C=C2\NC(=O)N(Cc3ccc(F)cc3)C2=O)cc1 ?
APEX1 inh: -1%; RECQ1 inh-1: -2%; BLM inh: -9%; PKM2 act: -2%; KDM4E inh: -12%

Results for COc1ccc(CNC(=O)c2c(O)c3cccc4c3n(c2=O)CCC4)cc1OC ?
APEX1 inh: -1%; RECQ1 inh-1: -9%; BLM inh: -8%; PKM2 act: -12%; KDM4E inh: 20%

What do the screens show for `CCCCCn1c(C)c2c(OCC)cccc(=O)c2c1C`?
APEX1 inh: -8%; RECQ1 inh-1: 32µM*; BLM inh: -12%; PKM2 act: 6%; KDM4E inh: inconclusive; RECQ1 inh-2: -11%

Results for CC(=O)c1cccc(N(C(=O)c2cnccn2)C(C(=O)NCc2ccccc2)c2ccco2)c1 (stereo not drawn) ?
APEX1 inh: 8%; RECQ1 inh-1: 40µM*; BLM inh: -3%; PKM2 act: 0%; KDM4E inh: 1%; RECQ1 inh-2: -8%

Results for COc1cccc(CS(=O)(=O)c2nnnn2-c2ccc(F)cc2Br)c1 ?
APEX1 inh: -3%; RECQ1 inh-1: -5%; BLM inh: 3%; KDM4E inh: 3%

What do the screens show for `COc1ccc2c(c1OC)C(=O)OC2CC(=O)c1ccc(O)cc1` (stereo not drawn)?
APEX1 inh: -4%; RECQ1 inh-1: -1%; BLM inh: 0%; PKM2 act: 6%; KDM4E inh: -1%

What do the screens show for `CC(=O)Nc1ccc2c(c1)C(C)(C)C(C)N2C` (stereo not drawn)?
APEX1 inh: inconclusive; RECQ1 inh-1: 35µM*; BLM inh: -8%; PKM2 act: 1%; KDM4E inh: -6%; RECQ1 inh-2: 79µM*

How did O=C(CSc1nccn1Cc1ccc(F)cc1)Nc1ccc2c(c1)OCCO2 do in these assays?
BLM inh: 0%

How did O=C(CC(C(=O)O)P(=O)(c1ccccc1)c1ccccc1)c1ccc(Br)cc1 (stereo not drawn) do in these assays?
APEX1 inh: 2%; RECQ1 inh-1: -8%; BLM inh: -2%; PKM2 act: 3%; KDM4E inh: -2%; RECQ1 conf: 1%; RECQ1 ADP FP: -6%

Results for CC(C)(C)n1ncc2c(=O)n(Cc3ccc(C#N)c(F)c3)cnc21 ?
APEX1 inh: -9%

How did COCC(=O)N(C)C1(c2nnnn2CCOC(=O)Nc2cccc3ccccc23)CCCC1 do in these assays?
APEX1 inh: -9%; RECQ1 inh-1: 32µM*; BLM inh: -13%; PKM2 act: 2%; KDM4E inh: inconclusive; RECQ1 inh-2: -9%

Results for COc1ccc(NC(=O)CN(C)C(=O)c2cc3c(s2)CCCCC3)cc1 ?
APEX1 inh: -9%; BLM inh: 0%; PKM2 act: -13%

Results for O=C(O)CNC(=O)c1ccc([N+](=O)[O-])cc1 ?
APEX1 inh: 11%; RECQ1 inh-1: 3%

What do the screens show for `C=CC1=C2C=C(C3CC3)N(CCN3CCOCC3)C=C2C(=O)C(C)(OC(=O)c2ccco2)C1=O` (stereo not drawn)?
APEX1 inh: 3%[12.4 µM]; RECQ1 inh-1: -4%[11.5 µM]; BLM inh: -15%[12.4 µM]; PKM2 act: -1%[11.5 µM]; KDM4E inh: inconclusive

What do the screens show for `CC(=O)OC1CCC2C3CCc4cc(O)ccc4C3CCC12C` (stereo not drawn)?
RECQ1 inh-1: 16µM*; BLM inh: 2%; KDM4E inh: -16%; RECQ1 conf: 9%; RECQ1 ADP FP: 8.9µM*

Results for Cc1ccc(-c2nnc3sc(C4COc5ccccc5O4)nn23)cc1 (stereo not drawn) ?
APEX1 inh: 0%; RECQ1 inh-1: -7%; BLM inh: -1%; PKM2 act: 0%; KDM4E inh: 4%

How did CN(C)S(=O)(=O)c1ccc2c(c1)nc(CCC(=O)O)n2C do in these assays?
APEX1 inh: 15%; RECQ1 inh-1: -9%; BLM inh: -5%; PKM2 act: 1%; KDM4E inh: -4%; RECQ1 conf: 20%; RECQ1 ADP FP: 100µM*

What do the screens show for `N/C(=N\OC(=O)c1cccs1)c1cccc([N+](=O)[O-])c1`?
APEX1 inh: 13%; RECQ1 inh-1: 45µM*; BLM inh: -7%; PKM2 act: -5%; KDM4E inh: 7%; RECQ1 inh-2: -8%

What do the screens show for `Cc1ccc(C)c(-n2c(SCC(=O)NC(C(=O)O)C(C)C)nnc2-c2cccc(Cl)c2)c1` (stereo not drawn)?
APEX1 inh: -2%; RECQ1 inh-1: 0%; BLM inh: -1%; PKM2 act: 0%; KDM4E inh: 5%; RECQ1 conf: 13%; RECQ1 ADP FP: 10%

Results for CCC(Nc1ncnc2ccc(-c3c(C)noc3C)cc12)c1ccccc1 (stereo not drawn) ?
APEX1 inh: 13%; RECQ1 inh-1: inactive; BLM inh: -8%

Results for Cc1cc2nc3c(=O)[nH]c(=O)nc-3n(C)c2cc1C=O ?
APEX1 inh: -6%; RECQ1 inh-1: 3.2µM*; BLM inh: 16µM*; RECQ1 conf: active; RECQ1 ADP FP: 6.3µM*

Results for CC1COC(=O)O1 (stereo not drawn) ?
APEX1 inh: 1%; RECQ1 inh-1: -8%; BLM inh: 2%

What do the screens show for `CC(C)C[C@@H](C(=O)N[C@@H](Cc1c[nH]c2ccccc12)C(N)=O)N1C[C@]2(CCCN2C(=O)[C@H](Cc2ccccc2)NC(=O)[C@H](Cc2ccccc2)NC(=O)[C@H](CCC(N)=O)NC(=O)[C@H](CCC(N)=O)NC(=O)[C@@H]2CCCN2C(=O)[C@H](CCCCN)NC(=O)[C@@H]2CCCN2C(=O)[C@@H](N)CCCNC(=N)N)CC1=O`?
APEX1 inh: -1%; RECQ1 inh-1: -5%; BLM inh: -2%

Results for CC(C)(C)OC(=O)N1CCC(c2c(C(=O)N3CCN(C(=O)c4ccco4)CC3)cnn2-c2cccc(F)c2)CC1 ?
BLM inh: 1%
